Unmarked numbers belong to inactive results. Activity calls are given as the source filed them. The call rests on the fitted dose curve; in most records, active means well fitted activation curve with a large enough effect; inconclusive means small, poorly fitted or top-dose-only effect; inactive means no such curve, though single readings can be large or run the other way.
Potency means the concentration at half of the fitted maximal effect.

Sequence of Cytochrome P450 3A4 (Homo sapiens) (P08684 whole entry, looked up): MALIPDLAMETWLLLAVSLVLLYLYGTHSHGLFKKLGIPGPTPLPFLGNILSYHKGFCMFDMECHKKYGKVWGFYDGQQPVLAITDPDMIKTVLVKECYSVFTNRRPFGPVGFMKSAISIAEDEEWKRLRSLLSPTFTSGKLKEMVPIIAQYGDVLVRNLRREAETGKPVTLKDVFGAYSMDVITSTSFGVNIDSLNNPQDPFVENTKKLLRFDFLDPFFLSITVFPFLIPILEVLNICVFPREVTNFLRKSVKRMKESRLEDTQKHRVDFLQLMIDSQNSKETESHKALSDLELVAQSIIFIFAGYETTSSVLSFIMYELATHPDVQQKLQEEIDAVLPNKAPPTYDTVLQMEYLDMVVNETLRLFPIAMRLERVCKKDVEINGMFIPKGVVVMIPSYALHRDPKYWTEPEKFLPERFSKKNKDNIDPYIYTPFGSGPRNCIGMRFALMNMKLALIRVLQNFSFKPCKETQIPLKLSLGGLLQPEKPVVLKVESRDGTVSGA

The target of this experiment is Cytochrome P450 3A4 (Homo sapiens) (UniProt P08684). In words: qHTS Assay for Activators of Cytochrome P450 3A4 (AID 885). Further: nearly all actives have a fitted effect of over 65% in size. Particulars: recombinant CYP3A4, Luciferin-PPXE luminescence, 60 min; series mostly up to 57.1 µM; activity change, positive = activation: at the top concentration. The procedure:
NIH Molecular Libraries Screening Centers Network [MLSCN]
NIH Chemical Genomics Center [NCGC]
The P450 gene superfamily is involved in the metabolism and clearance of xenobiotics. This assay used human CYP3A4 to measure the dealkylation of luciferin-6' phenylpiperazinylyl (Luciferin-PPXE; […]) to luciferin. The luciferin is then measured by luminescence after the addition of a luciferase detection reagent. Luciferin-PPXE concentration in the assay was equal to its KM for CYP3A4. Inhibitors and some substrates limit the production of luciferin, and decrease measured luminescence; activators increase the production of luciferin and luminescence.
NCGC Assay Protocol Summary:
Two uL of enzyme and substrate mix (final concentrations: 20nM CYP3A4, 25uM Luciferin-PPXE, 200mM KPO4) were dispensed into a white, solid bottom 1536-well microtiter plate. 23nL of compound was transferred by a pin tool. The plate was incubated at RT for 10 min. Two uL of an NADPH regeneration solution (Promega supplied reagent) was dispensed and the reaction was allowed to continue for 60 min at RT. Then the reaction was stopped by reconstituted luciferin detection buffer. After another 20 min of incubation the plate was read on the ViewLux (Perkin Elmer) at 60 sec exposure and 2x2 binning. This protocol was carried out with Promega-Glo reagents and further information can be found at http://www.promega.com/tbs/tb325/tb325.pdf. Data were normalized to the to AC100 inhibition (57 uM ketoconazole).
Keywords: P450, CYP2D6, Luciferase, MLSMR, MLSCN, NIH Roadmap, qHTS, NCGC
For orientation: In qHTS, concentration-response curves come from the screen itself.
`O=C(Cc1ccccc1)Nc1nc2ccc(Cl)cc2c2nc(-c3ccco3)nn12`: the “activity change, positive = activation” value is -41.2%.

On to `COCCNC(=O)COc1ccc(OCCNC[C@@H](O)COc2ccccc2)cc1`, for which the “activity change, positive = activation” value was -47.1%.

As to `CC1(C)C(=O)NC2=C1C(=O)C(=O)c1ccccc12`, the “activity change, positive = activation” value is -49.5%.

With `COc1ccc(Cl)cc1N=Nc1ncc[nH]1`, the “activity change, positive = activation” value is -80.9%.

In the case of `O=C(O)c1c(Sc2ccccc2)c2cc(Cl)ccc2n1Cc1ccc(Cl)cc1`, the Potency was 7.94 µM (active).

Turning to `CCCCCCCC1=CC2=CC(=O)C(C)(OC(C)=O)C(=O)C2=CN1CCc1ccccc1` (stereo not given), the activity change, positive = activation was -45.9% [at 11.4 µM].

With `COc1[nH]c2ccc(F)cc2c1C(=O)OCC1CCN(CCNS(C)(=O)=O)CC1`, the Potency result is “inactive”.

On to `COc1ccc(-c2cnnc(CCCn3ccnc3-c3ccccc3)n2)cc1`, for which the activity change, positive = activation is -71.9% [at 11.4 µM].

Turning to `CN1CCN(CCC=C2c3ccccc3Sc3ccc(S(=O)(=O)N(C)C)cc32)CC1`, the Potency result was “inactive”.

In the case of `CNCC[C@H](Oc1ccccc1OC)c1ccccc1`, the Potency result is “inactive”.

Turning to `C[N+](C)(C)CCC(=O)c1cccc2ccccc12`, the “activity change, positive = activation” value was -46.2%.

Regarding `Cc1c(-c2ccc(O)cc2)nn(-c2ccc(O)cc2)c1-c1ccc(OCCN2CCCCC2)cc1`, the “activity change, positive = activation” value was -34.2%.

Turning to `CSc1ccc2c(c1)[C@H](N1CCN(C)CC1)Cc1ccccc1S2`, the Potency result was “inactive”.

As to `C[C@@H]1CC[C@H]2C(=O)N3[C@@H](CC[C@@H](C)[C@@H]3c3ccc(Br)cc3)C(=O)N2[C@@H]1c1ccc(Br)cc1`, the activity change, positive = activation is -42.7% [at 11.4 µM].

For the molecule `NCCCCCCCCCCNS(=O)(=O)c1cccc2c(Cl)cccc12`, the “activity change, positive = activation” value was -92.2%.

Take `O=C1c2ccccc2C(Cc2ccncc2)(Cc2ccncc2)c2ccccc21`: the “activity change, positive = activation” value is -85%.

As for `CS(=O)(=O)Nc1ccc([N+](=O)[O-])cc1OC1CCCCC1`, the “activity change, positive = activation” value was -47%.

Consider `CC1(C)CC(=O)C([C@H]2C3=C(CC(C)(C)CC3=O)Oc3ccccc32)C(=O)C1`, for which the “activity change, positive = activation” value was -56.1%.

On to `O=C1C(=O)N(Cc2ccc(Cl)c(Cl)c2)c2ccccc21`, for which the “activity change, positive = activation” value is -55.6%.

Take `C[C@@H]1CC[C@H]2C(=O)NC[C@@H](O)CN2[C@@H]1c1ccc(Br)cc1`: the activity change, positive = activation was -42.5% [at 11.4 µM].

With `N#CCCN(CC#Cc1ccccc1)OCc1ccccc1`, the activity change, positive = activation was -80.9% [at 11.4 µM].

As to `N#C[C@H](Cc1ccc(O)cc1)c1ccc(O)cc1`, the “activity change, positive = activation” value is -70.9%.

Regarding `CC(C)(C)c1ccc(S(=O)(=O)/C=C\C#N)cc1`, the “activity change, positive = activation” value was -76.2%.

As to `CC(C)Oc1cccc(-n2c(CCc3c[nH]c4ccc(Br)cc34)nc3ccccc3c2=O)c1`, the “activity change, positive = activation” value was -88.7%.

Take `C1CCC(N=C(NC23CC4CC(CC(C4)C2)C3)N2CCOCC2)CC1`: the “activity change, positive = activation” value is -36.7%.

For `NC(=NC1C2CC3CC(C2)CC1C3)Nc1ccc(I)cc1` (stereo not given), the “activity change, positive = activation” value is -33%.

For the molecule `CC[N+](C)(CC)CCC[n+]1c(-c2ccccc2)c2cc(N)ccc2c2ccc(N)cc21`, the “activity change, positive = activation” value was -65.3% [at 25.6 µM].

With `COc1ccc(NC(=O)c2ccc(-c3ccc(-c4noc(C)n4)cc3C)cc2)cc1OCCN(C)C`, the “activity change, positive = activation” value is -39.5%.

Consider `CCCn1c(=O)c2[nH]c(-c3ccccc3)nc2n(CCC)c1=O`, for which the “activity change, positive = activation” value is -53.7%.

In the case of `COc1ccc2[nH]c(-c3ccccc3)c(CCNC(C)=O)c2c1`, the “activity change, positive = activation” value was -86.7%.

Turning to `NC[C@](O)(CS(=O)(=O)O)c1ccc(Cl)cc1`, the “activity change, positive = activation” value was -51.5%.

Consider `NCCCCCCNS(=O)(=O)c1cccc2c(Cl)cccc12`, for which the Potency entry is “inactive”.

Consider `CC(C)[C@@H]1[C@H]2CC[C@H](C2)[C@H]1N`, for which the “activity change, positive = activation” value is -53.6%.

For the molecule `C[C@](O)(C(=O)Nc1ccc(S(=O)(=O)c2ccccc2)cc1)C(F)(F)F`, the “activity change, positive = activation” value is -42.6%.

Regarding `COc1ccc(OC)c2c(=S)c3ccccc3[nH]c12`, the “activity change, positive = activation” value was -60.6%.

For `Nc1[nH]nc2nc3ccccc3nc12`, the “activity change, positive = activation” value was -34.8%.

Regarding `O=C(O[C@@H]1Cc2c(O)cc(O)cc2OC1c1ccc(O)c(O)c1)c1cc(O)c(O)c(O)c1` (stereo not given in full), the “activity change, positive = activation” value is -44.4%.

For the molecule `C[C@@]1(C(=O)O)NCCc2cc(O)c(O)cc21`, the “activity change, positive = activation” value was -40.7%.

Turning to `O=C(NCCCN1CCCCCC1)[C@@H](c1ccccc1)C1CCCCC1`, the “activity change, positive = activation” value was -90.9%.

Regarding `COc1cccc(CNc2ccc3nc(-c4ccc(N)cc4)c(OC)n3n2)c1`, the “activity change, positive = activation” value was -81.7%.

Source of the values: PubChem BioAssay (NCATS).
